The list is not random: actives were taken first. Their share in the collection is about 3.7%.
tim23-1 inh: inhibits growth of tim23-1 mutant yeast; S. cerevisiae tim23-1 growth, BacTiter-Glo luminescence, 24 h; inhibition, % at 20 µM; actives 1.3% (n = 330,000); AID 463212;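 active = growth inhibition of the mutant yeast at or above 50%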;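 note: temperature-sensitive mutant grown at 25 °C; plate controls were DMSO-treated mutant yeast for no effect and medium wells lacking yeast for full effect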
PfHsp90 yeast 2: reduces growth (ATP signal) of yeast expressing P. falciparum Hsp90; S. cerevisiae expressing PfHsp90, BacTiter-Glo ATP, 48 h; yeast lacking PDR1 and PDR3 efflux regulators; inhibition, % at 9.4 µM; actives 0.32% (n = 310,000);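 active = every replicate shows inhibition above about 80%, whatever the replicate mean, limit read from the data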;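 note: 0% = DMSO neutral controls and 100% = 20 µM radicicol positive controls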
TIM10 inh: growth inhibitors of TIM10 yeast strain; S. cerevisiae TIM10 strain growth, BacTiter-Glo luminescence, 24 h; inhibition, % at 10 µM; actives 1.4% (n = 330,000); AID 463195;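 active = inhibition of 40% or more at the single tested concentration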;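 note: wild-type TIM10 isogenic control strain grown at permissive 25 °C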
tim10-1 inh: inhibits growth of tim10-1 mutant yeast | S. cerevisiae tim10-1 ts strain growth, BacTiter-Glo, 24 h | inhibition, % at 20 µM | actives 2.2% (n = 330,000) | AID 463190;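 active = inhibition of at least 40%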;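 note: mutant grown at 25 °C; 0% = DMSO wells with yeast and 100% = wells holding no yeast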
Rce1 inh: blocks yeast Ras-converting enzyme; actives 0.27% (n = 290,000); Q03530; AID 2563; calls only; yeast membranes, quenched prenylated peptide cleavage fluorescence;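 active = fall in fluorescence gain of 50% or more versus controls, with final raw signal at or below 3038400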;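 note: plate controls were neutral control wells for no effect and wells lacking membranes for full effect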
Target sequence (Q03530 whole entry, looked up): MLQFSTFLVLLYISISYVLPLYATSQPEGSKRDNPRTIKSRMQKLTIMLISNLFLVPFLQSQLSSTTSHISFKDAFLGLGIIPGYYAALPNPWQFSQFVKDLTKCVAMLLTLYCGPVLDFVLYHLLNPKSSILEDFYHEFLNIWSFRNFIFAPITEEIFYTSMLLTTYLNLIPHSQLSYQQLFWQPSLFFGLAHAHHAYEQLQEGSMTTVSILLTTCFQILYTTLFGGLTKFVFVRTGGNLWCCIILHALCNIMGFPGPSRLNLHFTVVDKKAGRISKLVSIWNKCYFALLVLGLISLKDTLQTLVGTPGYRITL
TIM10 conf: confirmation of TIM10 yeast growth inhibitors; inhibition, % at 10 µM; AID 463215; actives 63% (n = 4,600); S. cerevisiae tim10 strain growth, BacTiter-Glo luminescence, 24 h; shares compounds with TIM10 inh;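 active = inhibition of yeast growth at or above a set limit in either of two replicates at 10 µM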;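 note: this counterscreen used the strain with wild-type TIM10; 0% = yeast with DMSO and 100% = medium wells lacking yeast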
tim23-1 conf: tim23-1 yeast growth inhibition, confirmed; S. cerevisiae tim23-1 growth, BacTiter-Glo luminescence, 24 h; inhibition, % at 20 µM; actives 83% (n = 4,400); shares compounds with tim23-1 inh; AID 463218;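 active = inhibition above about 39% in either of two replicate wells at 20 µM, limit read from the data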;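 note: temperature-sensitive tim23-1 mutant grown at 25 °C; 0% = DMSO wells with yeast and 100% = medium wells without yeast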
The depositor's hits bear a star; i = inactive; . = no result given.

SMILES	tim23-1 inh	PfHsp90 yeast 2	TIM10 inh	tim10-1 inh	Rce1 inh	tim23-1 conf	others
Cc1ccc(-c2nn(Cc3ccccc3)cc2C=O)cc1	57.4*	-28.3	27.0	17.7	i	54.9*
CCCNC(=O)N1CCC2(CC1)OCCO2	-1.6	20.0	-1.1	-5.4	i	.
Cn1c(=O)c2c(nc(N/N=C/c3c(O)n(-c4ccccc4)c(=S)[nH]c3=O)n2C)n(C)c1=O	16.8	-6.0	-8.4	-5.5	i	.
CCCCCC[N+](=O)[O-]	-1.9	1.4	3.8	4.2	.	.
O=c1c2ccccc2nc(/C=C/c2ccc(F)cc2)n1-c1ccccn1	12.1	.	13.0	6.8	i	.
COc1cc(-n2c(=S)[nH]c3ccccc3c2=O)c(Cl)cc1Cl	51.6*	.	22.9	25.1	i	38.5
O=S(=O)(NC1CCCC1)OCC(Cl)(Cl)Cl	29.2	-2.0	9.5	6.9	i	.
CCC(C)NC(=O)c1c(N)n(CCCOC)c2nc3ccccc3nc12 (stereo unspecified)	52.5*	-7.3	25.2	39.2	i	48.1*
C[C@]12CCC3C(CC[C@H]4C[C@H](O)CC[C@]34C)C1C[C@@H](CCCCl)[C@@H]2O (stereo partly specified)	42.4	.	12.0	5.0	.	.
Cc1nn(Cc2ccccc2)c(Cl)c1C(=O)OC(C)C(=O)Nc1ccc(F)cc1Cl (stereo unspecified)	-11.3	-5.2	7.0	20.2	i	.
Cn1cccc1/C=C1/C(=O)NC(=S)N(Cc2ccc(F)cc2)C1=O	-4.5	-31.0	84.3*	-9.7	i	.	TIM10 conf=85.7*
O=C(CSC1c2ccccc2-c2ccccc21)N/N=C/c1ccccc1O	52.3*	-41.3	47.1*	29.5	i	58.4*	TIM10 conf=58.4*
CC1CCCC(C)N1/N=C/c1c[nH]c2ccc(Br)cc12 (stereo unspecified)	11.4	19.5	42.0*	34.1	i	.	TIM10 conf=-38.2
Cc1ccc(Cn2cc(C=O)c(-c3ccc(F)cc3)n2)cc1	49.3	-5.4	20.2	28.6	i	.
Cc1ccc(-c2nn(Cc3ccccc3)cc2C(=O)O)cc1	2.2	15.6	-16.6	-8.7	i	.
CCCCCc1nc2c(c(=O)c3ccccc3n2C)c(=O)n1C1CCCCCC1	70.4*	-0.5	-0.5	-39.8	i	-33.6
C[C@@H]1C2C[C@@]34COC(=O)C3=CC=C[C@H]4[C@@]13C[C@H](c1ccoc1)O[C@@H]3O2	20.5	.	7.3	16.8	.	.
CN1C(=O)/C(=C\c2ccc(Br)s2)C(=O)NC1=S	.	56.2	.	.	i	.
O=S(=O)(NC1CCCCCCC1)OCC(Cl)(Cl)Cl	50.4*	.	26.3	26.9	i	59.1*
COC(=O)C1=C(c2ccc(OC)c(OC)c2)C[C@@H]2CC[C@H]1N2C(=O)N1CCCC1	8.4	7.4	8.4	3.8	.	.
CN1CCC(c2c[nH]c3ccc(O)cc23)CC1	.	-0.7	.	.	.	.
COP(=O)(OC)/C(C=O)=N/Nc1ccc([N+](=O)[O-])cc1	51.7*	7.1	10.1	9.3	i	50.1*
O=c1c2ccccc2nc(/C=C/c2ccccc2)n1-c1ccccc1O	50.8*	3.9	18.2	24.8	i	44.2*
C[N+]1(CCC(C(N)=O)(c2ccccc2)c2ccccc2)CCCCC1	-7.4	.	3.0	-8.1	i	.
O=c1c2ccccc2nc(/C=C/c2ccc(O)cc2)n1-c1ccccc1O	31.5	7.3	3.6	13.8	i	.
SMILES	tim23-1 inh	PfHsp90 yeast 2	TIM10 inh	tim10-1 inh	Rce1 inh	tim23-1 conf	others
O=c1[nH]c(=S)n(CCC2=CCCCC2)c(O)c1/C=N/N1CCOCC1	52.0*	.	36.1	37.2	i	36.8*
CN1CCc2cc3c(c4c2C1Cc1ccccc1-4)OCO3 (stereo unspecified)	67.2*	-11.6	28.2	33.3	i	67.3*
CCOC(=O)N(c1ccccc1)P1(=S)OCCO1	6.1	8.6	-8.9	-1.5	i	.
CC1(C)OC(c2ccccc2)=C/C(=C/C=C2C(=O)NC(=S)NC2=O)O1	57.4*	.	20.6	24.8	i	62.9*
CC(C)(C)N(NC(=O)c1ccccc1)C(=O)c1ccccc1	-10.3	2.6	40.2*	-3.2	i	.	TIM10 conf=-2.6
Cc1ccccc1-n1c(/C=C/c2ccccn2)nc2ccccc2c1=O	51.9*	0.9	7.4	33.8	i	43.1*
O=S(=O)(F)c1ccc2nc(-c3cccc(Sc4ccccc4)c3)cc(Cl)c2c1	-6.8	0.4	-8.1	-11.2	i	.
Cc1ccc(-c2nn(Cc3ccccc3)cc2C=O)cc1C	52.6*	-58.5	52.1*	31.1	i	58.4*	TIM10 conf=55.4*
CCOC(=O)C1(c2ccccc2)CCN(CC(=O)c2ccc(NC(C)=O)cc2)CC1	.	2.1	.	.	.	.
CCCN(CCC)C(=O)Cc1c(-c2ccc(Cl)cc2)nc2c(Cl)cc(Cl)cn12	18.1	-4.8	9.8	19.5	.	.
Cc1nc2ccccc2c(=O)n1/N=C/c1cc(Br)cc(Br)c1O	83.5*	-16.4	73.0*	39.1	i	88.9*	TIM10 conf=25.2
